Results reported in the supplement of paper PMC6279402.
± gives the standard deviation of the averaged measurements.

Tested on: A549
Assay: relative viability (normalised to negative control = 1, bortezomib = 0) (fraction); higher = less cytotoxic
Conditions: inflammatory serum-free RHB-A with cytokines + LPS, 5 d + 24 h CellTiter-Blue
[1] = compound 30 nM, GSK126 pretreatment: 5 uM GSK126
[2] = compound 30 nM, GSK126 pretreatment: none (vehicle)
[3] = compound 300 nM, GSK126 pretreatment: 5 uM GSK126
[4] = compound 300 nM, GSK126 pretreatment: none (vehicle)

Structure (SMILES) | relative viability [1] | relative viability [2] | relative viability [3] | relative viability [4]
Cc1ncc(-c2ccnc(Nc3ccc(S(C)(=O)=O)cc3)n2)n1C(C)C | 0.867 ± 0.072 | 0.854 ± 0.011 | 0.675 ± 0.062 | 0.69 ± 0.03
Cc1ccc(NC(=O)c2ccc(CN3CCN(C)CC3)cc2)cc1Nc1nc(-c2cccnc2)cs1 [Masitinib(AB1010)] | 0.802 ± 0.1 | 0.761 ± 0.1 | 0.841 ± 0.11 | 0.979 ± 0.091
NC(=O)c1ccc(-c2nc(-c3ccccn3)c(-c3ccc4c(c3)OCO4)[nH]2)cc1 | 0.825 ± 0.08 | 0.814 ± 0.1 | 0.817 ± 0.073 | 0.882 ± 0.1
